Measurements as given in PubChem BioAssay (NCATS).
Records with an inconclusive call do not appear. A call without a number means that no potency is given here. Activity calls are given as the source filed them. The call rests on the fitted dose curve; in most records, active means well fitted inhibition curve with a large enough effect; inconclusive means small, poorly fitted or top-dose-only effect; inactive means flat fitted curve, though single readings scatter.

Test system: CP329
Test: qHTS profiling for inhibitors of Plasmodium falciparum proliferation (AID 504749); further: nearly all actives have a fitted effect of over 60% in size
Details: P. falciparum in erythrocytes, SYBR Green DNA, 72 h; series mostly up to 28.7 µM
How it was run: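 P. falciparum-infected erythrocytes (0.3% parasitemia, 2.5% hematocrit) incubated with compound 72 h at 37 C, 5% CO2. Parasite DNA detected by SYBR Green after lysis, overnight at room temperature; normalised to 0.29 uM artemisinin and DMSO.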
Potency means the concentration at half of the fitted maximal effect.

Question: With C=C1C(=CC=C2CCC[C@@]3(C)[C@@H]2CC[C@H]3[C@H](C)CCCC(C)C)C[C@@H](O)C[C@@H]1O as the compound, how does the Potency read?
Answer: inactive

Question: Which Potency does the source give for O=C(COc1ccc(Cl)cc1)OCCNC12CC3CC(CC(C3)C1)C2 here?
Answer: inactive

Question: For CCCCCCCC(=O)O, which Potency is on record?
Answer: inactive

Question: How did the Potency turn out when O=CCCCC=O was run?
Answer: inactive

Question: CCCCC(=O)O[C@]1(C(=O)CO)[C@H](C)C[C@H]2[C@@H]3CCC4=CC(=O)C=C[C@]4(C)[C@@]3(F)[C@@H](O)C[C@@]21C was tested. Which Potency did it give?
Answer: inactive

Question: With O=C(O)CCC(=O)C(=O)O as the compound, how does the Potency read?
Answer: inactive

Question: How did the Potency turn out when O=C(O)c1cc(=O)c2c3nc4ccccc4oc-3cc(=O)c2[nH]1 was run?
Answer: inactive

Question: CC(Cc1ccc(O)c(O)c1)C(C)Cc1ccc(O)c(O)c1 (stereo not drawn) was tested. Which Potency did it give?
Answer: inactive

Question: With C#C[C@]1(O)CC[C@H]2[C@@H]3CCC4=CCCC[C@@H]4[C@H]3C(=C)C[C@@]21CC as the compound, how does the Potency read?
Answer: inactive

Question: Which Potency does the source give for CCN(CC)CCOc1ccc(-c2nc3cc(Cl)ccc3s2)cc1 here?
Answer: inactive

Question: COC(=O)C1=C(C#N)NC(C)=C(C(=O)OC(C)C)C1c1cccc([N+](=O)[O-])c1 (stereo not drawn) was tested. Which Potency did it give?
Answer: 15.1 µM (active)

Question: With CN(C)CCCN1c2ccccc2C(C)(C)c2ccccc21 as the compound, how does the Potency read?
Answer: inactive

Question: How did the Potency turn out when IC(I)I was run?
Answer: inactive

Question: How did the Potency turn out when CC1=C(/C=C/C(C)=C/C=C/C(C)=C/CO)C(C)(C)CCC1 was run?
Answer: inactive

Question: With O=S(=O)(O)c1cc(O)c2c(N=Nc3ccc(Nc4ccccc4)c4c(S(=O)(=O)O)cccc34)cc(S(=O)(=O)O)cc2c1 as the compound, how does the Potency read?
Answer: inactive

Question: With NC(=O)c1ncn(C2OC(CO)C(O)C2O)n1 (stereo not drawn) as the compound, how does the Potency read?
Answer: inactive

Question: How did the Potency turn out when CC[C@@]1(O)C(=O)OCc2c1cc1n(c2=O)Cc2cc3c([N+](=O)[O-])cccc3nc2-1 was run?
Answer: 12 µM (active)

Question: How did the Potency turn out when COc1cc(-c2ccc(-[n+]3nc(-c4ccccc4)nn3-c3ccc([N+](=O)[O-])cc3)c(OC)c2)ccc1-[n+]1nc(-c2ccccc2)nn1-c1ccc([N+](=O)[O-])cc1 was run?
Answer: 15.1 µM (active)
